Test results from PubChem BioAssay (NCATS).
Records with an inconclusive call do not appear. The source made the active and inactive calls. Calls follow the shape of the dose curve; as a rule, active = well fitted curve in the direction sought with a large enough effect; inconclusive = small, poorly fitted or top-dose-only effect, or another doubt; inactive = no such curve, though single readings can be large; an effect the other way counts as inactive or inconclusive.

Legend:
Hek293T = test: Primary qHTS to identify gynecologic anti-cancer compounds using libraries of approved drugs and bioactive compounds (AID 1345084); conditions: Gynecologic cancer cell panel viability, ATPlite luminescence, 48 h, control line for the selectivity index; series mostly up to 57.5 µM; also: nearly all actives have a fitted effect of over 55% in size
In short: (§1)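 Cells, 1,000 per well, plated 16 h, then exposed 48 h at 37 C to compounds. Viability by ATPlite luminescence after 15 min at room temperature.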

JEG-3 = test: as above; conditions: Gynecologic cancer cell panel viability, ATPlite luminescence, 48 h; series mostly up to 57.5 µM
In short: as §1

OV90 = test: as above; conditions: Gynecologic cancer cell panel viability, ATPlite luminescence, 48 h; series mostly up to 57.5 µM
In short: as §1

PA-1 = test: as above; conditions: Gynecologic cancer cell panel viability, ATPlite luminescence, 48 h; series mostly up to 57.5 µM
In short: as §1

SKOV3 = test: as above; conditions: Gynecologic cancer cell panel viability, ATPlite luminescence, 48 h; series mostly up to 57.5 µM
In short: as §1

Tov-21-G = test: as above; conditions: Gynecologic cancer cell panel viability, ATPlite luminescence, 48 h; series mostly up to 57.5 µM
In short: as §1

Tov112D = test: as above; conditions: Gynecologic cancer cell panel viability, ATPlite luminescence, 48 h; series mostly up to 57.5 µM
In short: as §1

[1] = Drug repurposing screens with cells derived from glioblastoma tumor samples (AID 1345199); conditions: GBM patient neurospheres viability, ATP luminescence, 48 h; also: nearly all actives have a fitted effect of over 40% in size; also: potency is read from the fitted curve at half-maximal effect
In short: (§2)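 Four patient lines of CD133+ GBM neurospheres were screened at several concentrations; hits were retested in those lines plus three slower-growing GBM lines, using 48-hour treatment and ATP-based viability.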

astro = test: as above; conditions: viability, ATP luminescence, 48 h; series mostly up to 45.9 µM
In short: as §2

[2] = at 45.9 µM (top of the series), tumour line B
[3] = at 45.9 µM (top of the series), tumour line D
[4] = at 46 µM (top of the series), tumour line A
[5] = at 46.1 µM (top of the series), tumour line C
% is scaled to controls: 0 for no effect and ±100 for the full control effect.

CC1CN(c2cc3c(cc2F)c(=O)c(C(=O)O)cn3-c2ccc(F)cc2F)CCN1 (centres undefined)
inactive: activity change, negative = cytotoxicity (Hek293T) -5.43% [at 6.55 µM] | activity change, negative = cytotoxicity (JEG-3) 13.6% [at 6.55 µM] | activity change, negative = cytotoxicity (OV90) 18.6% [at 6.55 µM] | activity change, negative = cytotoxicity (PA-1) 6.96% [at 6.55 µM] | activity change, negative = cytotoxicity (SKOV3) -2.15% [at 6.55 µM] | activity change, negative = cytotoxicity (Tov-21-G) -0.759% [at 6.55 µM] | activity change, negative = cytotoxicity (Tov112D) -5.84% [at 6.55 µM] | activity, negative = cell killing [1, 2] -0.773% | activity, negative = cell killing [1, 3] -11% | activity, negative = cell killing [1, 4] -6.24% | activity, negative = cell killing [1, 5] -10.7% | Potency (astro)

CCc1cc(S(=O)(=O)O)c2cc(C(C)C)cccc1-2
inactive: Potency (Hek293T) | Potency (JEG-3) | Potency (OV90) | Potency (PA-1) | Potency (SKOV3) | Potency (Tov-21-G) | Potency (Tov112D) | activity, negative = cell killing [1, 2] -10.8% | activity, negative = cell killing [1, 3] -10.6% | activity, negative = cell killing [1, 5] -1.11% | Potency (astro)

Nc1c(NC/C=C\COc2cc(CN3CCCCC3)ccn2)c(=O)c1=O
inactive: Potency (Hek293T) | Potency (JEG-3) | Potency (OV90) | Potency (PA-1) | Potency (SKOV3) | Potency (Tov-21-G) | Potency (Tov112D) | activity, negative = cell killing [1, 2] -4.69% | activity, negative = cell killing [1, 3] -28.9% | activity, negative = cell killing [1, 5] 3.18% | Potency (astro)

C[C@]12CCC(=O)C=C1CC[C@@H]1[C@@H]2[C@@H](O)C[C@@]2(C)[C@H]1CC[C@]2(O)C(=O)COC(=O)CCC(=O)O
inactive: Potency (Hek293T) | Potency (JEG-3) | Potency (OV90) | Potency (PA-1) | Potency (SKOV3) | Potency (Tov-21-G) | Potency (Tov112D) | activity, negative = cell killing [1, 2] -2.56% | activity, negative = cell killing [1, 3] -26.6% | activity, negative = cell killing [1, 5] -2.87% | Potency (astro)

CCCCCC[C@@H](CCC)C(=O)O
inactive: Potency (Hek293T) | Potency (JEG-3) | Potency (OV90) | Potency (PA-1) | Potency (SKOV3) | Potency (Tov-21-G) | Potency (Tov112D) | activity, negative = cell killing [1, 2] -11.8% | activity, negative = cell killing [1, 3] -7.11% | activity, negative = cell killing [1, 5] -6.46% | Potency (astro)

CCOC(=O)[C@H](CCc1ccccc1)N[C@@H](C)C(=O)N(CC(=O)O)C1Cc2ccccc2C1
inactive: Potency (Hek293T) | Potency (JEG-3) | Potency (OV90) | Potency (PA-1) | Potency (SKOV3) | Potency (Tov-21-G) | Potency (Tov112D) | activity, negative = cell killing [1, 2] -1.19% | activity, negative = cell killing [1, 3] -9.08% | activity, negative = cell killing [1, 5] 19.3% | Potency (astro)

CN(C(=O)C(Cl)Cl)c1ccc(OC(=O)c2ccco2)cc1
inactive: Potency (Hek293T) | Potency (JEG-3) | Potency (OV90) | Potency (PA-1) | Potency (SKOV3) | Potency (Tov-21-G) | Potency (Tov112D) | activity, negative = cell killing [1, 2] -5.88% | activity, negative = cell killing [1, 3] -16.9% | activity, negative = cell killing [1, 5] -29.6% | Potency (astro)
active: Potency ([1]; tumour line A) 35.5 µM

CCCCCC1Nc2cc(C(F)(F)F)c(S(N)(=O)=O)cc2S(=O)(=O)N1 (centres undefined)
inactive: Potency (Hek293T) | Potency (JEG-3) | Potency (OV90) | Potency (PA-1) | Potency (SKOV3) | Potency (Tov-21-G) | Potency (Tov112D) | activity, negative = cell killing [1, 2] -8.57% | activity, negative = cell killing [1, 3] -19.1% | activity, negative = cell killing [1, 5] -6.63% | Potency (astro)

OCCCc1ccccc1
inactive: Potency (Hek293T) | Potency (JEG-3) | Potency (OV90) | Potency (PA-1) | Potency (SKOV3) | Potency (Tov-21-G) | Potency (Tov112D) | activity, negative = cell killing [1, 2] -21.4% | activity, negative = cell killing [1, 3] -9.24% | activity, negative = cell killing [1, 4] -22.3% | activity, negative = cell killing [1, 5] 2.38% | Potency (astro)

O=C(O)Cc1ccccc1Oc1ccc(Cl)cc1Cl
inactive: Potency (Hek293T) | Potency (JEG-3) | Potency (OV90) | Potency (PA-1) | Potency (SKOV3) | Potency (Tov-21-G) | Potency (Tov112D) | activity, negative = cell killing [1, 2] -7.43% | activity, negative = cell killing [1, 3] -9.2% | activity, negative = cell killing [1, 5] 1.53% | Potency (astro)

CN(CC1(C)CCCO1)S(=O)(=O)c1ccc(Cl)c(S(N)(=O)=O)c1 (centres undefined)
inactive: Potency (Hek293T) | Potency (JEG-3) | Potency (OV90) | Potency (PA-1) | Potency (SKOV3) | Potency (Tov-21-G) | Potency (Tov112D) | activity, negative = cell killing [1, 2] -9.01% | activity, negative = cell killing [1, 3] -23.5% | activity, negative = cell killing [1, 5] 16.1% | Potency (astro)

CC(C)=CCC/C(C)=C/CC/C(C)=C/CCC(=O)OC/C=C(\C)CCC=C(C)C
active: Potency ([1]; tumour line A) 35.5 µM
inactive: Potency (Hek293T) | Potency (JEG-3) | Potency (OV90) | Potency (PA-1) | Potency (SKOV3) | Potency (Tov-21-G) | Potency (Tov112D) | activity, negative = cell killing [1, 2] -1.59% | activity, negative = cell killing [1, 3] -0.887% | activity, negative = cell killing [1, 5] -6.49% | Potency (astro)

CC(=O)N[C@@H](CCC(N)=O)C(=O)O
inactive: Potency (Hek293T) | Potency (JEG-3) | Potency (OV90) | Potency (PA-1) | Potency (SKOV3) | Potency (Tov-21-G) | Potency (Tov112D) | activity, negative = cell killing [1, 2] -17.6% | activity, negative = cell killing [1, 3] -7.79% | activity, negative = cell killing [1, 5] -4.41% | Potency (astro)

N[C@@H](Cc1cc(I)c(O)c(I)c1)C(=O)O
inactive: Potency (Hek293T) | Potency (JEG-3) | Potency (OV90) | Potency (PA-1) | Potency (SKOV3) | Potency (Tov-21-G) | Potency (Tov112D) | activity, negative = cell killing [1, 2] 3.22% | activity, negative = cell killing [1, 3] 2.54% | activity, negative = cell killing [1, 4] 14.8% | activity, negative = cell killing [1, 5] 3.63% | Potency (astro)

CCOC(=O)NNc1nncc2ccccc12
inactive: Potency (Hek293T) | Potency (JEG-3) | Potency (OV90) | Potency (PA-1) | Potency (SKOV3) | Potency (Tov-21-G) | Potency (Tov112D) | activity, negative = cell killing [1, 2] -5.14% | activity, negative = cell killing [1, 3] -7.16% | activity, negative = cell killing [1, 5] -13.4% | Potency (astro)

CC(C)(C)C(O)/C=C/c1ccc2c(c1)OCO2 (centres undefined)
active: Potency ([1]; tumour line A) 15.8 µM
inactive: Potency (Hek293T) | Potency (JEG-3) | Potency (OV90) | Potency (PA-1) | Potency (SKOV3) | Potency (Tov-21-G) | Potency (Tov112D) | activity, negative = cell killing [1, 2] -14.2% | activity, negative = cell killing [1, 3] -29.5% | activity, negative = cell killing [1, 5] 10.3% | Potency (astro)

CC(=O)Nc1c(I)c(NC(C)=O)c(I)c(C(=O)O)c1I
inactive: Potency (Hek293T) | Potency (JEG-3) | Potency (OV90) | Potency (PA-1) | Potency (SKOV3) | Potency (Tov-21-G) | Potency (Tov112D) | activity, negative = cell killing [1, 2] -4.92% | activity, negative = cell killing [1, 3] -9.58% | activity, negative = cell killing [1, 4] -18.7% | activity, negative = cell killing [1, 5] -9.62% | Potency (astro)
